# Source: PubChem BioAssay (Tox21)
# Values without a mark were called inactive. Inconclusive results are not listed. A call without a number means that no potency is given here. Active and inactive are the calls of the source. Unless noted, calls follow the shape of the dose curve; as a rule, active = well fitted curve in the direction sought with a large enough effect in the repeat runs; inconclusive = weak or mixed curves; inactive = no such curve, though single readings can be large; an effect the other way counts as inactive or inconclusive.
# How the values were obtained:
# [1] = A CellTox Green Cytotoxicity Assay to monitor cytotoxicity in HepG2 cells - 8 hour (AID 1224890); also: nearly all actives have a fitted effect of over 45% in size
# Summary of the method: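 HepG2 cells were seeded together with the CellTox Green dye at 600 cells/well, left 5 h at 37 C/5% CO2, then given compounds in DMSO. Fluorescence from dye bound to dead-cell DNA was read repeatedly over 40 h of treatment at 37 C.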
# [2] = qHTS assay to identify small molecule antagonists of the estrogen receptor alpha (ER-alpha) signaling pathway using the BG1 cell line in the presence of 0.1 nM 17-beta-estradiol - cell viability counter screen (AID 1259241); also: nearly all actives have a fitted effect of over 40% in size
# Summary of the method: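 The cell line endogenously expresses full-length ER-alpha and carries four EREs driving luciferase. Cells are cultured 5 days hormone-free, treated 22 hr with compounds and 0.1 nM estradiol, then viability is read by fluorescence.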
# [3] = qHTS assay to identify small molecule antagonists of the androgen receptor (AR) signaling pathway using the MDA cell line in the presence of 0.5 nM R1881 - cell viability counter screen (AID 1259242); also: nearly all actives have a fitted effect of over 45% in size
# Summary of the method: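 MDA-kb2 cells (human breast carcinoma, stably carrying MMTV-luciferase reporter) were exposed to compounds with 0.5 nM R1881 (final) for 16 hr at 37C, 0% CO2; viability then read as live-cell protease fluorescence (CellTiter-Fluor, 30 min) in the same wells.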
# [4] = target: Estrogen receptor (Homo sapiens) (UniProt P03372); assay: qHTS assay to identify small molecule antagonists of the estrogen receptor alpha (ER-alpha) signaling pathway using the BG1 cell line in the presence of 0.1 nM 17-beta-estradiol (AID 1259244); also: nearly all actives have a fitted effect of over 50% in size; also: potency is read from the fitted curve at half-maximal effect
# Estrogen receptor (Homo sapiens), sequence (P03372 whole entry, looked up): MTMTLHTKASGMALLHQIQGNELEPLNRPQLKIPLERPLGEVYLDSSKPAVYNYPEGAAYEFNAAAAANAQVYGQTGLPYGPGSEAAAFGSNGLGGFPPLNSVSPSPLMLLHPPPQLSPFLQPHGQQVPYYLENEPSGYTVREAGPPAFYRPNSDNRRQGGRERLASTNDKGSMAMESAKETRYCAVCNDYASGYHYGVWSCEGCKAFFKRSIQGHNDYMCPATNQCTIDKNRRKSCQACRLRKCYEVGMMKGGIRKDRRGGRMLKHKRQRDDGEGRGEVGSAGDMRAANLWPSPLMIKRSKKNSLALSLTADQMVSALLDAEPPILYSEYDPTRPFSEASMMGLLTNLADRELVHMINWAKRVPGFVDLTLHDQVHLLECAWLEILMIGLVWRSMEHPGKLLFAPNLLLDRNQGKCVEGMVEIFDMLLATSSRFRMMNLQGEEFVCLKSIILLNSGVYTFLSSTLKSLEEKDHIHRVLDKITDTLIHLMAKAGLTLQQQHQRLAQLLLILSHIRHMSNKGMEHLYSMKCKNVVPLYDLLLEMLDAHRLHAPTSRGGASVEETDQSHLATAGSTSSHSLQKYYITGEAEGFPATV
# Summary of the method: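 VM7Luc4E2 cells (endogenous full-length ER-alpha, stable 4xERE-luciferase) were grown 5 days in phenol red-free medium with charcoal-stripped FBS, then exposed 22 h at 37C to compounds plus 0.1 nM (final) 17beta-estradiol; ONE-Glo luminescence read-out.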
# [5] = qHTS assay to identify small molecule HDAC inhibitors (AID 1259364); also: nearly all actives have a fitted effect of over 45% in size; also: potency is read from the fitted curve at half-maximal effect; as to activity change, negative = inhibition: top concentration of the series differs between compounds
# Summary of the method: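 Wild-type HCT-116 cells were plated overnight, exposed to compounds for 2 h at 37 °C, then given HDAC-Glo class I/II luminogenic reagent for 30 min at room temperature before luminescence was read.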
# [6] = qHTS assay to identify small molecule HDAC inhibitors - cell viability counter screen (AID 1259365); also: series mostly up to about 92 µM; nearly all actives have a fitted effect of over 50% in size
# Summary of the method: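 Viability readout: CellTiter-Glo luminescence. Wild-type HCT-116 cells, 2hr compound treatment following overnight attachment at 37 C.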
# [7] = qHTS assay to identify small molecule agonists of the sonic hedgehog signaling (Shh) pathway - cell viability counter screen (AID 1259366); also: nearly all actives have a fitted effect of over 50% in size
# Summary of the method: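 Viability measured fluorometrically (CellTiter-Fluor, 1hr, 37C) in 3T3 Gli1-Luc reporter cells after 23hr compound exposure within a 24hr incubation at 37C/5% CO2.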
# [8] = qHTS assay to identify small molecule antagonists of the sonic hedgehog signaling (Shh) pathway - cell viability counter screen (AID 1259367); also: nearly all actives have a fitted effect of over 55% in size
# Summary of the method: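 Seed 3T3 Gli1-Luc cells at 2,000 per well; incubate 4 hr; add compound in DMSO, then conditioned medium; incubate at 37C with 5% CO2; add CellTiter-Fluor after 23 hr; read fluorescence 1 hr later.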
# [9] = qHTS assay to identify small molecule phospholipidosis (PLD) inducers (AID 1259344; active = well fitted curve in the direction sought with a large enough effect; an effect the other way counts as inactive or inconclusive)
# Summary of the method: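 Quantitative HTS in HepG2: compound plus LipidTOX Red dye for 24 h, paraformaldehyde fixation with Hoechst 33342, widefield high-content imaging; amiodarone as positive and DMSO as negative control.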
smiles,measurement,setting,value
CC#N,Potency,[1],inactive
same,Potency,[2],inactive
same,Potency,[3],inactive
same,Potency,[4],inactive
same,Potency,[5],inactive
same,Potency,[6],inactive
same,Potency,[7],inactive
CO[Si](C)(OC)OC,Potency,[1],inactive
same,Potency,[2],inactive
same,Potency,[3],inactive
same,Potency,[4],inactive
same,Potency,[5],inactive
same,Potency,[6],inactive
same,Potency,[7],inactive
Nc1ccc(S(=O)(=O)O)c(N)c1,Potency,[1],inactive
same,Potency,[2],inactive
same,Potency,[3],inactive
same,Potency,[4],inactive
same,Potency,[5],inactive
same,Potency,[6],inactive
same,Potency,[7],inactive
same,Potency,[8],inactive
CC(N)CN (stereo unspecified),Potency,[1],inactive
same,Potency,[2],inactive
same,Potency,[3],inactive
same,Potency,[4],inactive
same,Potency,[5],inactive
same,Potency,[6],inactive
same,Potency,[7],inactive
same,Potency,[8],inactive
CC(=O)Nc1ccccc1C,Potency,[1],inactive
same,Potency,[2],inactive
same,Potency,[3],inactive
same,Potency,[4],inactive
same,Potency,[5],inactive
same,Potency,[6],inactive
same,Potency,[7],inactive
same,Potency,[8],inactive
O=Cc1c(Cl)cccc1Cl,Potency,[1],inactive
same,Potency,[2],inactive
same,Potency,[3],inactive
same,Potency,[4],inactive
same,Potency,[5],inactive
same,Potency,[6],inactive
same,Potency,[7],inactive
same,Potency,[8],inactive
CCCOCCOCCO,Potency,[1],inactive
same,Potency,[2],inactive
same,Potency,[3],inactive
same,Potency,[4],inactive
same,Potency,[5],inactive
same,Potency,[6],inactive
same,Potency,[7],inactive
same,Potency,[8],inactive
CN(C)CCOC1=Cc2ccccc2Sc2ccc(Cl)cc21,Potency,[1],inactive
same,Potency,[2],inactive
same,Potency,[3],inactive
same,Potency,[4],inactive
same,outcome,[9],inactive
same,Potency,[6],inactive
same,Potency,[8],inactive
CC(=O)OCC(=O)[C@@]12OC(C)(C)O[C@@H]1C[C@H]1[C@@H]3C[C@H](F)C4=CC(=O)C=C[C@]4(C)[C@@]3(F)[C@@H](O)C[C@@]12C,Potency,[1],inactive
same,Potency,[2],inactive
same,Potency,[3],inactive
same,Potency,[4],inactive
same,outcome,[9],inactive
same,Potency,[5],inactive
same,Potency,[6],inactive
same,Potency,[8],inactive
NC(=O)N(O)[C@@H]1COc2cc(OCc3ccccc3)ccc21,Potency,[1],inactive
same,Potency,[2],inactive
same,Potency,[3],inactive
same,Potency,[4],43.3 µM (active)
same,Potency,[5],1.72 µM (active)
same,Potency,[6],inactive
same,Potency,[7],inactive
O=C1NCCN1,Potency,[1],inactive
same,Potency,[2],inactive
same,Potency,[3],inactive
same,Potency,[4],inactive
same,Potency,[5],inactive
same,Potency,[6],inactive
CC1CC(=O)NN=C1c1ccc(NCC(C)(C)NCC(O)COc2cc(Cl)ccc2C#N)cc1 (stereo unspecified),Potency,[1],inactive
same,Potency,[2],inactive
same,Potency,[3],inactive
same,Potency,[4],inactive
same,Potency,[5],inactive
same,Potency,[6],inactive
same,Potency,[7],inactive
CCOC(=O)c1ccccc1C,Potency,[1],inactive
same,Potency,[2],inactive
same,Potency,[3],inactive
same,Potency,[4],inactive
same,Potency,[5],inactive
same,Potency,[6],inactive
same,Potency,[7],inactive
same,Potency,[8],inactive
CC(C)OCC1CO1 (stereo unspecified),Potency,[1],inactive
same,Potency,[2],inactive
same,Potency,[3],inactive
same,Potency,[4],inactive
same,Potency,[5],inactive
same,Potency,[6],inactive
same,Potency,[7],inactive
C=CCCCCCCCCCCCCCCCC,cytotoxicity increase,[1],-16.6% [at 6.97 µM]
same,"activity change, negative = cytotoxicity",[2],0.274% [at 8.39 µM]
same,"viability change, negative = cytotoxic",[3],2.55% [at 8.39 µM]
same,"activity change, negative = inhibition",[4],11.9% [at 8.39 µM]
same,"activity change, negative = inhibition",[5],2.22% [at 8.39 µM]
same,"activity change, negative = cytotoxicity",[6],-1.22% [at 8.39 µM]
same,"viability change, negative = cytotoxic",[7],4.48% [at 8.39 µM]
